# Measurements from PubChem BioAssay (EPA / NIEHS).
# Where “and” joins values, the source holds several entries; their conditions need not be identical. Equal entries are not always repeated. A structure can be active in one record and inactive in another. Calls of active or inactive are those of the source. Rule for the calls: active = hit-call score of the fitted dose curve at least 0.9, where 1 is the maximum; inactive = score below 0.9.
# What was measured:
# [1] = APR_HepG2_CellLoss_72hr: Apredica 72-hour HepG2 Assay for Cell Loss (AID 2282915); conditions: high-content imaging
# In short: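 Cell number comes from Hoechst 33342-labelled nuclei, imaged at 20x after 3.7% formaldehyde fixation. Dosing was 0.39–200 uM, ten concentrations in duplicate, 0.5% DMSO final, for 72 h. Bidirectional fit relative to DMSO baseline.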
# [2] = APR_HepG2_P-H2AX_72hr: Apredica 72-hour HepG2 Assay for H2AX Phosphorylation (AID 2282916); conditions: imaging, actives raise or lower the signal;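 note: phospho-histone H2A.x immunostain intensity per cell marking DNA damage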
# In short: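 Human hepatoma HepG2 cells are dosed across ten concentrations (0.39 to 200 uM, 0.5% v/v DMSO) and incubated 72 hr. Phospho-histone H2A.x is then detected by antibody staining alongside c-Jun and Hoechst, and quantified by automated fluorescence imaging.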
# [3] = APR_HepG2_MitoMembPot_72hr: Apredica 72-hour HepG2 Assay for Mitochondrial Membrane Potential (AID 2282917); conditions: imaging, actives raise or lower the signal
# In short: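 Membrane potential read by MitoTracker Red CMXRos (250 nM, 30 min, pre-fixation) fluorescence imaging of HepG2 after 72 hr exposure. Ten concentrations, 0.39–200 uM, duplicate wells, 0.5% DMSO; fitted in both directions against DMSO baseline.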
# [4] = APR_HepG2_MitoticArrest_72hr: Apredica 72-hour HepG2 Assay for Mitotic Arrest (AID 2282918); conditions: high-content imaging, actives raise or lower the signal
# In short: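 Read-out is phospho-histone H3 immunofluorescence with Hoechst nuclear segmentation, imaged at 20x. Human HepG2 liver cells received ten concentrations (0.39–200 uM, final DMSO 0.5% v/v) for 72 hr before fixation. Gain or loss of signal was fitted relative to DMSO.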
# [5] = APR_HepG2_MicrotubuleCSK_72hr: Apredica 72-hour HepG2 Assay for Microtubule CSK Stabilty (AID 2282919); conditions: HepG2 microtubule cytoskeleton, high-content imaging, actives raise or lower the signal
# In short: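 High-content imaging of alpha-tubulin staining in fixed HepG2 cells after 72 hr treatment with ten concentrations from 0.39 to 200 uM (0.5% DMSO). Fitting was bidirectional against DMSO; taxol served as positive control.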
# [6] = APR_HepG2_P-H2AX_24hr: Apredica 24-hour HepG2 Assay for H2AX Phosphorylation (AID 2282920); conditions: high-content imaging, actives raise or lower the signal
# In short: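 HepG2, 24 hr, cpd 0.39–200 uM (10 conc, duplicate), DMSO 0.5% v/v final. Fix 3.7% formaldehyde, Triton X-100 permeabilize, anti-phospho-H2A.x 1:200 + Hoechst 2 ug/mL. Imaged, bidirectional fit vs DMSO.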
# [7] = APR_HepG2_StressKinase_72hr: Apredica 72-hour HepG2 Assay for Stress Kinase (AID 2282921); conditions: HepG2 stress kinase (phospho-c-Jun) imaging, actives raise or lower the signal
# In short: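 After a 72 h compound treatment spanning 0.39 to 200 uM, formaldehyde-fixed cells are labelled for phosphorylated c-Jun and nuclei, imaged by automated fluorescence microscopy, and activity is fitted in both directions relative to DMSO controls.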
# [8] = APR_HepG2_StressKinase_24hr: Apredica 24-hour HepG2 Assay for Stress Kinase (AID 2282922); conditions: HepG2 stress kinase (phospho-c-Jun) imaging, actives raise or lower the signal
# In short: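 High-content imaging of phospho-c-Jun immunofluorescence in fixed, permeabilized HepG2 cells after 24 h dosing. Ten concentrations, 0.39 to 200 uM, run in duplicate at 0.5% v/v DMSO; gain or loss of signal versus DMSO.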
# [9] = APR_HepG2_p53Act_72hr: Apredica 72-hour HepG2 Assay for p53 Activation (AID 2282923); conditions: high-content imaging, actives raise or lower the signal;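 note: average cellular p53 protein immunofluorescence intensity in HepG2 cells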
# In short: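 Imaging-based endpoint: after 72 hr compound exposure (up to 200 uM, 0.5% DMSO), fixed and permeabilized monolayers were labelled with anti-p53 antibody and imaged; signal change in either direction was fitted relative to DMSO controls.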
# [10] = APR_HepG2_MitoMass_72hr: Apredica 72-hour HepG2 Assay for Mitochondrial Mass (AID 2282924); conditions: high-content imaging, actives raise or lower the signal;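 note: MitoTracker Red CMXRos stain intensity per cell imaged as mitochondrial mass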
# In short: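 Readout is imaged MitoTracker Red (250 nM, 30 min, pre-fixation) signal, fitted bidirectionally against DMSO baseline. Human HepG2 liver cells received compound 0.39–200 uM in duplicate for 72 hr, final DMSO 0.5%.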
# [11] = ATG_CRE_CIS: Attagene CIS-FACTORIAL HepG2 Assay for human cAMP Responsive Element (CRE) binding protein 3 (AID 2282926); conditions: HepG2 CRE cis-reporter, Attagene multiplexed mRNA; actives raise or lower the signal
# In short: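 Assay format: transient reporter transfection of HepG2, 24 h treatment, total RNA isolation with DNase I step. Reporter abundance read by fluorescence after PCR and capillary separation; DMSO-normalised gain or loss fitting.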
# [12] = target: CCAAT/enhancer-binding protein beta (Homo sapiens) (UniProt P17676); experiment: ATG_C_EBP_CIS: Attagene CIS-FACTORIAL HepG2 Assay for human CCAAT/Enhancer Binding Protein (C/EBP) beta (AID 2282927); conditions: HepG2 Attagene cis-factorial transcription factor reporter; actives raise or lower the signal
# In short: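 Endogenous transcription factor activity in human liver HepG2 cells is inferred from induction of a CEBPB-linked reporter mRNA. Exposure lasts 24 h; activity is fitted in both directions relative to DMSO.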
# [13] = ATG_CMV_CIS: Attagene CIS-FACTORIAL HepG2 Assay for human CMV (Internal Marker) (AID 2282928); conditions: HepG2 CMV promoter reporter, transcription factor profiling; actives raise or lower the signal;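 note: endpoint acts as a background internal control marker rather than a target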
# In short: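 Bidirectional fits against DMSO are applied to reporter mRNA, read by RT-PCR with capillary electrophoresis, from HepG2 cells exposed 24 h. The endpoint serves as an internal CMV background marker within the cis-factorial reporter panel.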
# [14] = target: Aryl hydrocarbon receptor (Homo sapiens) (UniProt P35869); experiment: ATG_Ahr_CIS: Attagene CIS-FACTORIAL HepG2 Assay for human Aryl Hydrocarbon Receptor (Ahr) (AID 2282930); conditions: HepG2 AhR cis-factorial reporter transcription; actives raise or lower the signal
# In short: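 Transient MRTU transfection of HepG2 → 24 h compound exposure → total RNA, oligo(dT) RT → PCR, 6-FAM extension, HpaI cut → CE fluorescence. DMSO = baseline; bidirectional curve fit.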
# [15] = ATG_AP_1_CIS: Attagene CIS-FACTORIAL HepG2 Assay for human Activator Protein 1 (AP-1) (AID 2282931); conditions: HepG2 Attagene cis-factorial AP-1 reporter mRNA; actives raise or lower the signal
# In short: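 Multiplexed HepG2 reporter assay, 24 h dosing. mRNA induction detected by RT-PCR plus capillary electrophoresis. Activity fitted in both directions against DMSO.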
# [16] = ATG_AP_2_CIS: Attagene CIS-FACTORIAL HepG2 Assay for human Activator Protein 2 (AP-2) (AID 2282932); conditions: HepG2 AP-2 cis-reporter, Attagene transcription factor profiling; actives raise or lower the signal
# In short: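 Endogenous transcription factor activity is reported through transfected multiplex reporter constructs in HepG2, after 24 h of compound exposure. Transcripts were quantified by RT-PCR and capillary electrophoresis of fluorescent fragments. Bidirectional fit against DMSO.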
# [17] = ATG_BRE_CIS: Attagene CIS-FACTORIAL HepG2 Assay for human Bone Morphogenetic Protein (BMP) Response Element (BRE) (AID 2282933); conditions: HepG2 BMP response element reporter, Attagene transcription factor profiling; actives raise or lower the signal
# In short: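 Fluorescence-labelled reporter cDNA fragments, separated by capillary electrophoresis, gave the signal for this component of a 52-readout multiplex. HepG2 cells were transfected, exposed to chemicals for 24 h, and compared with DMSO using bidirectional fitting.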
# [18] = target: Retinoic acid receptor alpha (Homo sapiens) (UniProt P10276); experiment: ATG_DR5_RAR_CIS: Attagene CIS-FACTORIAL HepG2 Assay for human Retinoic Acid Receptor Alpha (RARE), DR5 submotif (AID 2282934); conditions: HepG2 Attagene cis-factorial RARE DR5 reporter, mRNA; actives raise or lower the signal
# In short: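 Transient MRTU transfection of HepG2; 24 h compound treatment; TriZol RNA, oligo(dT) RT, PCR, FAM labelling, capillary electrophoresis. Bidirectional fit vs DMSO. Endogenous TF activity at DR5 RARE.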
# [19] = APR_HepG2_NuclearSize_72hr: Apredica 72-hour HepG2 Assay for Nuclear Size (AID 2282925); conditions: high-content imaging, actives raise or lower the signal
# In short: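 Nuclear size was read by high-content imaging of Hoechst 33342 stain after formaldehyde fixation. Compounds ran 72 h on HepG2 at 0.39 to 200 uM, with final DMSO 0.5% v/v. Curves fitted both directions relative to DMSO control.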
# [20] = ATG_DR4_LXR_CIS: Attagene CIS-FACTORIAL HepG2 Assay for human Liver X Receptor (LXR), DR4 submotif (AID 2282929); conditions: HepG2 Attagene DR4 cis-reporter, mRNA transcription; actives raise or lower the signal
# In short: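 Fluorescence intensity of labelled reporter cDNA fragments, separated by capillary electrophoresis, gives the signal. HepG2 cells bearing cis-regulated reporter constructs were treated 24 h; activity fitted bidirectionally relative to DMSO negative control.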
# Retinoic acid receptor alpha (Homo sapiens), sequence (P10276 whole entry, looked up): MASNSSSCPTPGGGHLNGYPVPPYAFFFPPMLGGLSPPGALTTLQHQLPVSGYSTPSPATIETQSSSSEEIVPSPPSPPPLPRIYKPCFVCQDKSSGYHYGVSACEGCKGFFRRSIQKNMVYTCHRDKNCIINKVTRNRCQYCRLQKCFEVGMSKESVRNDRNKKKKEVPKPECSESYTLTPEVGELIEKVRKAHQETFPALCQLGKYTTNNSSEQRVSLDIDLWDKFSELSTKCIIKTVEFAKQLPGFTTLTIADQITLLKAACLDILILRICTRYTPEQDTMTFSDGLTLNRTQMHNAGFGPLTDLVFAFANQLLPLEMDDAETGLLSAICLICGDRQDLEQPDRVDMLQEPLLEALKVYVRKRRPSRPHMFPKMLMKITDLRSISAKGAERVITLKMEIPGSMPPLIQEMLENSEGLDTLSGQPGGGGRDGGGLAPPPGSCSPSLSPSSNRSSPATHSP
# CCAAT/enhancer-binding protein beta (Homo sapiens), sequence (P17676 whole entry, looked up): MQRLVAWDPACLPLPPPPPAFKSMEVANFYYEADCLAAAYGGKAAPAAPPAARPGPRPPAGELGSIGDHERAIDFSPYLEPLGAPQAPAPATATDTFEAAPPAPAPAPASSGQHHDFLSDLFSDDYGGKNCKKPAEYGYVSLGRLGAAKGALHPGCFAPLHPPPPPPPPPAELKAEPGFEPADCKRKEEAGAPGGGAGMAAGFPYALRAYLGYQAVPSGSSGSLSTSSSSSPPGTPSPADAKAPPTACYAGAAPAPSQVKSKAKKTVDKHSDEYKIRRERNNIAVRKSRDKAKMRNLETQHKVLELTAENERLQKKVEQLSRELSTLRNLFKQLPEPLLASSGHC
# Aryl hydrocarbon receptor (Homo sapiens), sequence (P35869 whole entry, looked up): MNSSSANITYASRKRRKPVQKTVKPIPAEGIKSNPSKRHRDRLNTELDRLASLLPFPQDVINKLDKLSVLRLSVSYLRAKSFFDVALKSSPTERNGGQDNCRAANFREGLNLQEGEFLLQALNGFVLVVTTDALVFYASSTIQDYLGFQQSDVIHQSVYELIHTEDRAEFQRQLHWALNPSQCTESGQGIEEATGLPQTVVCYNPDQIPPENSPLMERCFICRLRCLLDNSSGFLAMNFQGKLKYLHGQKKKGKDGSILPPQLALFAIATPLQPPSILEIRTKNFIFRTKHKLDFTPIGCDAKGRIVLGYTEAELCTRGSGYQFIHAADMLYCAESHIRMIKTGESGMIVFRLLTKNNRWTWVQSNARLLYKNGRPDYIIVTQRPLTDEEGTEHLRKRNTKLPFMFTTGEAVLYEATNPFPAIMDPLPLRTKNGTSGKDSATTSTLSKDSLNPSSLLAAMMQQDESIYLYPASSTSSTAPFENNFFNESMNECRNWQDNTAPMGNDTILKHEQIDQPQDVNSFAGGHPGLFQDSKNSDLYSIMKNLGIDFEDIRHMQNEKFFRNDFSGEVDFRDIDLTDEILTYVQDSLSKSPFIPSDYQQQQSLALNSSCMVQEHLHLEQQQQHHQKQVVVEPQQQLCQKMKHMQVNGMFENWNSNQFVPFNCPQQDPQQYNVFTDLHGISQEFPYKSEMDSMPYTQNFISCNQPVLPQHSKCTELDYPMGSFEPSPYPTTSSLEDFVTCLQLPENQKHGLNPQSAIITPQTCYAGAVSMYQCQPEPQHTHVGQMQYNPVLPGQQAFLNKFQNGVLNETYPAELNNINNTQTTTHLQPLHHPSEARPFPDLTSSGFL
smiles,measurement,setting,value
CC(O)CO (stereo unspecified),outcome,[1],inactive
same,outcome,[2],inactive
same,outcome,[3],inactive
same,outcome,[4],inactive
same,outcome,[5],inactive
same,outcome,[6],inactive
same,outcome,[7],inactive
same,outcome,[8],inactive
same,outcome,[9],inactive
same,outcome,[10],inactive
same,outcome,[11],inactive
same,outcome,[12],inactive
same,outcome,[13],inactive
same,outcome,[14],inactive
same,outcome,[15],inactive
same,outcome,[16],inactive
same,outcome,[17],inactive
same,outcome,[18],inactive
CCCCCCCCC(=O)O,outcome,[2],inactive
same,outcome,[3],inactive
same,outcome,[4],inactive
same,outcome,[5],inactive
same,outcome,[6],inactive
same,outcome,[7],inactive
same,outcome,[8],inactive
same,outcome,[9],inactive
same,outcome,[10],inactive
same,outcome,[19],inactive
same,outcome,[11],inactive
same,outcome,[12],inactive
same,outcome,[13],inactive
same,outcome,[14],inactive
same,outcome,[16],inactive
same,outcome,[17],inactive
same,outcome,[18],inactive
CCCCCCCCCCCCCC[N+](C)(C)C,outcome,[11],inactive
same,outcome,[12],inactive
same,AC50,[13],15.2 µM (active)
same,outcome,[13],inactive
same,AC50,[20],16.6 µM (active)
same,outcome,[20],inactive
same,outcome,[14],inactive
same,outcome,[16],inactive
same,AC50,[17],13.1 µM (active) and 4.06 µM (active)
same,outcome,[18],inactive
CCCCOCCO,outcome,[2],inactive
same,outcome,[3],inactive
same,outcome,[4],inactive
same,outcome,[5],inactive
same,outcome,[6],inactive
same,outcome,[7],inactive
same,outcome,[8],inactive
same,outcome,[9],inactive
same,outcome,[10],inactive
same,outcome,[11],inactive
same,outcome,[12],inactive
same,outcome,[13],inactive
same,outcome,[14],inactive
same,outcome,[15],inactive
same,outcome,[16],inactive
same,outcome,[17],inactive
same,outcome,[18],inactive
Oc1cc2ccccc2c2ccccc12,AC50,[2],58.6 µM (active)
same,AC50,[3],38.2 µM (active)
same,AC50,[4],8.45 µM (active)
same,AC50,[5],8.21 µM (active)
same,AC50,[6],3.28 µM (active)
same,outcome,[7],inactive
same,AC50,[8],121 µM (active)
same,AC50,[9],111 µM (active)
same,AC50,[10],61.3 µM (active)
same,outcome,[11],inactive
same,outcome,[12],inactive
same,outcome,[13],inactive
same,outcome,[20],inactive
same,outcome,[14],inactive
same,outcome,[15],inactive
same,outcome,[16],inactive
same,outcome,[17],inactive
same,outcome,[18],inactive
CN1CCC[C@H]1c1cccnc1,outcome,[2],inactive
same,outcome,[3],inactive
same,outcome,[4],inactive
same,outcome,[5],inactive
same,outcome,[6],inactive
same,outcome,[7],inactive
same,outcome,[8],inactive
same,outcome,[10],inactive
same,outcome,[19],inactive
same,outcome,[11],inactive
same,outcome,[12],inactive
same,outcome,[13],inactive
same,outcome,[20],inactive
same,outcome,[14],inactive
same,outcome,[16],inactive
same,outcome,[17],inactive
